Some structures have more than one record in an assay (separate samples or runs), and their calls can disagree. The source made the active and inactive calls. Rule for the calls: active = hit-call score of the fitted dose curve at least 0.9, where 1 is the maximum; inactive = score below 0.9.

A short description of this test: ATG_E_Box_CIS: Attagene CIS-FACTORIAL HepG2 Assay for human Enhancer Box (E-box) (AID 2282936). The settings on record: HepG2 E-box cis-reporter transcription, actives raise or lower the signal. Here is the method: ATG_CIS is a cell-based, multiplexed-readout assay that uses HepG2, a human liver cell line, with measurements taken at 24 hours after chemical dosing in a 24-well plate.ATG_E_Box_CIS is one of 52 assay component(s) measured or calculated from the ATG_CIS assay. It is designed to make measurements of mRNA induction, a form of inducible reporter, as detected with fluorescence intensity signals by Reverse transcription polymerase chain reaction (RT-PCR) and Capillary electrophoresis technology.Data from the assay component ATG_E_Box_CIS was analyzed into 1 assay endpoint. This assay endpoint, ATG_E_Box_CIS, was analyzed with bidirectional fitting relative to DMSO as the negative control and baseline of activity. Using a type of inducible reporter, measures of mRNA for gain or loss-of-signal activity can be used to understand the reporter gene at the transcription factor-level as they relate to the gene USF1. Furthermore, this assay endpoint can be referred to as a primary readout, because this assay has produced multiple assay endpoints where this one serves a reporter gene function. To generalize the intended target to other relatable targets, this assay endpoint is annotated to the dna binding intended target family, where the subfamily is basic helix-loop-helix protein.
Human liver HepG2 cells are transiently transfected with multiple reporter transcription units (MRTUs) in 6-well plates using FuGene 6 reagent (Roche; 3 ml FuGene/1 mg DNA). The MRTU constructs are regulated by a cis-regulating element (promoter). […] A major difference between the CIS and TRANS system is that in CIS activities of endogenous TFs are measured, whereas the TRANS assay evaluates changes in activities of exogenous, chimeric NR-Gal4 proteins. […] At the end of 24 hour incubation, total RNA was isolated using TriZol reagent (Invitrogen). The isolated RNA is then reverse-transcribed using oligo(dT) primer and Mo-MLV reverse transcriptase (Invitrogen) with DNAse I (Ambion) treatment for 30 min. The one-tenth of the produced cDNA was amplified by PCR using Taq DNA polymerase (Invitrogen) and two reporter sequence-specific primers. The PCR products were fluorescently labeled by primer extension with 6-arboxyfluorescein (6-FAM) 5'-labeled reporter sequence-specific primer (2 min at 95 C, 20 s at 68 C and 10 min at 72 C) and these products were digested with 5U of HpaI (New England Biolabs) for 2h at 37 C. The fragments were purified using Qiaquick PCR columns (Qiagen), analyzed on an ABI 3130xL genetic analyzer (Applied Biosystems) with peak positions identified by using a set of X-rhodamine (ROX)-labeled MapMarker1000 molecular weight standards (BioVentures). The raw capillary electrophoresis data was processed using Attagraph software (Attagene).
Consider `CCOP(=O)(NC(C)C)Oc1ccc(SC)c(C)c1` (stereo not given), for which the result was inactive.
A word on the AC50: it is the concentration at which the activity in the assay is half-maximal. Take `C#CCC1=C(C)C(OC(=O)C2C(C=C(C)C)C2(C)C)CC1=O` (stereo not given): the AC50 is 78.6 µM (active).
Turning to `CCC(CC)Nc1c([N+](=O)[O-])cc(C)c(C)c1[N+](=O)[O-]`, the result was inactive.
Consider `CCCCOC(=O)c1ccccc1C(=O)O`, for which the result was inactive.
Still for that read-out and setting: the value for `CCC(=O)Nc1ccc(Cl)c(Cl)c1` was “inactive”.
On the same count and under the same terms, the value for `COc1cc(OC)nc(Sc2cccc(Cl)c2C(=O)O)n1` was “inactive”.
For the compound `CCCOCC(=Nc1ccc(Cl)cc1C(F)(F)F)n1ccnc1`, the result was inactive.
On to `CCOP(=S)(OCC)OC(Cl)C(Cl)(Cl)Cl` (stereo not given), for which the outcome was inactive.
Consider `COc1cccc(C(=O)NN(C(=O)c2cc(C)cc(C)c2)C(C)(C)C)c1C`, for which the result was inactive.
Regarding `C[Si](Cn1cncn1)(c1ccc(F)cc1)c1ccc(F)cc1`, the half-maximal activity concentration (AC50) was 83.2 µM (active).
`CCOP(=O)(SC(C)CC)N1CCSC1=O` (stereo not given): the result was inactive.
On the same count and under the same terms, the value for `CSc1nnc(C(C)(C)C)c(=O)n1N` was “inactive”; that for `CCOC(=O)COc1cc(-c2nn(C)c(OC(F)F)c2Cl)c(F)cc1Cl` was “inactive”.
Same read-out and setting: the value for `CC1=NNC(=O)N(/N=C/c2cccnc2)C1` was “inactive”.
On to `O=[N+]([O-])c1cc(C(F)(F)F)c(Cl)c([N+](=O)[O-])c1Nc1ncc(C(F)(F)F)cc1Cl`, for which the AC50 was 15.2 µM (active) and the result was inactive.
For `COP(=O)(OC)SCn1c(=O)oc2cc(Cl)cnc21`, the outcome was inactive.
Consider `C=C(C)[C@H]1Cc2c(ccc3c2O[C@@H]2COc4cc(OC)c(OC)cc4[C@@H]2C3=O)O1`, for which the outcome was inactive.
The same measure, in the same setting: the entry for `CCC(=NOC/C=C/Cl)C1=C(O)CC(C2CCOCC2)CC1=O` (stereo not given) is “inactive”; for `O=c1ccc(=O)[nH][nH]1` it is “inactive”; for `Cc1nn(-c2cc(NS(C)(=O)=O)c(Cl)cc2Cl)c(=O)n1C(F)F` it is “inactive”.
For the compound `CCCCSP(=O)(SCCCC)SCCCC`, the AC50 is 56.5 µM (active).
On to `COP(=O)(NC(C)=O)SC` (stereo not given), for which the result was inactive.
On the same count and under the same terms, the value for `CC(C)N(C(=O)SCC(Cl)=C(Cl)Cl)C(C)C` was “inactive”.
Still for that read-out and setting: the value for `CCOP(=S)(OCC)Oc1ccc2c(C)c(Cl)c(=O)oc2c1` was “inactive”; that for `Nc1c(Cl)cc([N+](=O)[O-])cc1Cl` was “inactive”.
Still for that read-out and setting: the value for `CCOP(=S)(OCC)Oc1ccc([N+](=O)[O-])cc1` was “inactive”; that for `Cc1cc(C2CC2)nc(Nc2ccccc2)n1` was “inactive”; that for `CC(=NC#N)N(C)Cc1ccc(Cl)nc1` was “inactive”.
For `CCCCOC(=O)[C@@H](C)Oc1ccc(Oc2ccc(C#N)cc2F)cc1`, the outcome was inactive.
Turning to `Cc1ccn2nc(S(=O)(=O)Nc3c(F)cccc3F)nc2n1`, the outcome was inactive.
Still for that read-out and setting: the value for `CCOP(=S)(OCC)SCCSCC` was “inactive”.
The same measure, in the same setting: the entry for `CSc1nc(NC(C)C)nc(NC(C)C)n1` is “inactive”.
Same read-out and setting: the entry for `COP(=O)(OC)C(O)C(Cl)(Cl)Cl` (stereo not given) is “inactive”; for `CC(C1CC1)C(O)(Cn1cncn1)c1ccc(Cl)cc1` (stereo not given) it is “inactive”; for `FC(F)C(F)(F)OCC(Cn1cncn1)c1ccc(Cl)cc1Cl` (stereo not given) it is “inactive”.
`CCc1cnc(C2=NC(C)(C(C)C)C(=O)N2)c(C(=O)O)c1` (stereo not given): the outcome was inactive.
On the same count and under the same terms, the entry for `CN(C)NC(=O)CCC(=O)O` is “inactive”.
Take `CCNc1nc(Cl)nc(NC(C)(C)C#N)n1`: the outcome was inactive.
The same measure, in the same setting: the entry for `CC1(C(=O)Nc2ccc(O)c(Cl)c2Cl)CCCCC1` is “inactive”.

These data come from PubChem BioAssay (EPA / NIEHS).
